The record followed here is paper PMC10726135, “HNF4α isoforms regulate the circadian balance between carbohydrate and lipid metabolism in the liver”.

Over roughly 18,000 sequences, “log2 normalized intensity” has its median near 0.36; the highest 2% begin near 7.3. The sample as a whole holds a higher share of the highest values than the screen did.

In the assay the target is T1, HNF4alpha8 (COS-7 nuclear extract) (Homo sapiens, UniProt P41235-5 1-452).
T1 sequence: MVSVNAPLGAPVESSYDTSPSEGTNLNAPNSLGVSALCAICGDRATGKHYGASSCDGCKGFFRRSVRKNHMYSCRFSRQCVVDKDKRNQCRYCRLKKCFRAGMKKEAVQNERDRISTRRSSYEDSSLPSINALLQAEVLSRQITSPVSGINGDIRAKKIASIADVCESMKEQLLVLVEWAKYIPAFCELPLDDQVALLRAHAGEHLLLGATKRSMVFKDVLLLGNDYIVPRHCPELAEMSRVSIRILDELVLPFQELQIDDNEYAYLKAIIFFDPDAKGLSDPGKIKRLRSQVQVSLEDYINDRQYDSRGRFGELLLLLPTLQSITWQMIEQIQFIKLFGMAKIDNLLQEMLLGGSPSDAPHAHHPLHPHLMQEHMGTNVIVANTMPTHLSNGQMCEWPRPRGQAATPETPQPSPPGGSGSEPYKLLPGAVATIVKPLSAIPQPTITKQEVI
The assay can be described thus: protein-binding microarray; COS-7 nuclear extract on double-stranded Agilent 4x180k PBM; binding buffer, salt, pH and temperature not given in the material; high values mean tight binding. As to conditions: chain copies: 2; label: 3' end of strand 1 on the slide; dsDNA, one strand shown. In short, it runs like this: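 Binding signal is the background-corrected, normalized gProcessedSignal calculated by Agilent software. It was measured by applying nuclear extracts of COS-7 cells transiently transfected with a human HNF4α isoform expression vector to a custom Agilent SurePrint G3 4x180k array of ~44,000 double-stranded ~60-nt test sequences in quadruplicate, then imaging bound HNF4α on an Agilent G2565CA scanner at 2-µm resolution.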
Regarding “GCCTGTCACCCAACCTCACCTAACCACATTGCCTAGGGAGATTAGAGTATCGGTCGA”, the binding signal was 1.21 log2 normalized intensity.

For “ACCTCTTATCAAGCGTGCACCCCAGGTACGGCCTAGGGAGATTAGAGTATCGGTCGA”, the binding signal was 1.3 log2 normalized intensity.

Turning to “CTTGGGGGAGGAGGGCAACCTTTGAACTGGGCCTAGGGAGATTAGAGTATCGGTCGA”, the binding signal was found to be 6.02 log2 normalized intensity.

“CTGACCTCTTTTGGATTTTTCCATATCTGTGCCTAGGGAGATTAGAGTATCGGTCGA”: the binding signal is 1.57 log2 normalized intensity.

“TCAGCCTTCTCCGCGGCGGGCCCTCGACCTGCCTAGGGAGATTAGAGTATCGGTCGA”: the binding signal was found to be 0.757 log2 normalized intensity.

On to “CAGAGCTGTCGTCCCAGGGCAAAGGTCACCGCCTAGGGAGATTAGAGTATCGGTCGA”, for which the binding signal turned out to be 8.47 log2 normalized intensity.

Regarding “CCTGGTCAAAGTCAACTCCTCCAAGCCACCGCCTAGGGAGATTAGAGTATCGGTCGA”, the binding signal was determined as 0.614 log2 normalized intensity.

On to “ACCGGCAGAGAGAAGCCACTGCGACCTTTGGCCTAGGGAGATTAGAGTATCGGTCGA”, for which the binding signal is 5.59 log2 normalized intensity.

As to “ATTATGGTAGGCAGCCTCTGAGATGGACTCGCCTAGGGAGATTAGAGTATCGGTCGA”, the binding signal was found to be 3.96 log2 normalized intensity.

Take “ATCACATTCTAATCCTCTGGTCTTTGCCCCGCCTAGGGAGATTAGAGTATCGGTCGA”: the binding signal was found to be 5 log2 normalized intensity.

As for “CTCCCAAATCTTCTTTAAGCTATGTGGTGGGCCTAGGGAGATTAGAGTATCGGTCGA”, the binding signal was 0.933 log2 normalized intensity.

In the case of “CCTGTCCAAAGGTCATCTGTCACTCTAGATGCCTAGGGAGATTAGAGTATCGGTCGA”, the binding signal is 6.02 log2 normalized intensity.

Take “AGATAAGACAAGCTCTGTTTGTTTTGTTACGCCTAGGGAGATTAGAGTATCGGTCGA”: the binding signal is 1.26 log2 normalized intensity.

As for “TCAAGCTCAATGCAACCAGTTGGTGGGTCAGCCTAGGGAGATTAGAGTATCGGTCGA”, the binding signal was 1.44 log2 normalized intensity.

Regarding “TTACCGGTGTGACTTTGGTTGGATTTCTTGGCCTAGGGAGATTAGAGTATCGGTCGA”, the binding signal was determined as 1.56 log2 normalized intensity.

With “CACTTCTGAAAAAAATATTGAACAAAGATTGCCTAGGGAGATTAGAGTATCGGTCGA”, the binding signal amounted to 0.276 log2 normalized intensity.

Regarding “GGAATTTGGACTTCAGCCCAGGCTGATTATGCCTAGGGAGATTAGAGTATCGGTCGA”, the binding signal came to 4.7 log2 normalized intensity.

As to “AATTCCCTGCAAGGACAAAGGTCATGTTTTGCCTAGGGAGATTAGAGTATCGGTCGA”, the binding signal was found to be 7.11 log2 normalized intensity.

For the sequence “ATTCTCACCACTAGGAAACTGACCTTTGCTGCCTAGGGAGATTAGAGTATCGGTCGA”, the binding signal was 6.07 log2 normalized intensity.

Regarding “GATGAGTGACCTTTGACCTCAGAGAGCCGGGCCTAGGGAGATTAGAGTATCGGTCGA”, the binding signal is 9.88 log2 normalized intensity.

In the case of “TCATGGCTCACTGCACCTTGACCTCCTGGGGCCTAGGGAGATTAGAGTATCGGTCGA”, the binding signal stood at 5.78 log2 normalized intensity.

For the sequence “TGGTACTATGACCTTTCACCTTTTAGCTTGGCCTAGGGAGATTAGAGTATCGGTCGA”, the binding signal was 6.25 log2 normalized intensity.

Turning to “GTCTTATCTACCTGGCTTGTTTGCAAAGCAGCCTAGGGAGATTAGAGTATCGGTCGA”, the binding signal is 0.749 log2 normalized intensity.

With “AATACGACCTTTGGACAGGGTGACGTCATTGCCTAGGGAGATTAGAGTATCGGTCGA”, the binding signal was 6.84 log2 normalized intensity.

For the sequence “AACCTAGCCCCCTTTCCCTTATCTTTGTTAGCCTAGGGAGATTAGAGTATCGGTCGA”, the binding signal amounted to 2.54 log2 normalized intensity.

For the sequence “AGACTTTTTTTTTCTTAATTGCCCTTTGCCGCCTAGGGAGATTAGAGTATCGGTCGA”, the binding signal amounted to 5.04 log2 normalized intensity.

Consider “GTCAAGTAGAGACCTGTCTTCCTGGTGACCGCCTAGGGAGATTAGAGTATCGGTCGA”, for which the binding signal came out at 2.25 log2 normalized intensity.

On to “CCTAAATCTAAGCTGGACTTTGAACTTCATGCCTAGGGAGATTAGAGTATCGGTCGA”, for which the binding signal was 9.68 log2 normalized intensity.

In the case of “CCGTCCTGTCCTGGACTTTCCTTTGTTGGGGCCTAGGGAGATTAGAGTATCGGTCGA”, the binding signal was found to be 2.84 log2 normalized intensity.

As to “GGCTCTCCCGGGGCGGGGGTGACCAGATTAGCCTAGGGAGATTAGAGTATCGGTCGA”, the binding signal is 1.07 log2 normalized intensity.

As for “AGATCAGATGGGGTGAACTTTGGACCACATGCCTAGGGAGATTAGAGTATCGGTCGA”, the binding signal was 8.04 log2 normalized intensity.

Take “GTACTTAAAAATGCCTTTCATCTTTGAGAAGCCTAGGGAGATTAGAGTATCGGTCGA”: the binding signal turned out to be 0.583 log2 normalized intensity.

With “CACTGTCTCAGGGTCCACATTCCAGGAATAGCCTAGGGAGATTAGAGTATCGGTCGA”, the binding signal worked out at 2.44 log2 normalized intensity.

Consider “CAGCAACACTCTACTACTTGACCTTTGAAAGCCTAGGGAGATTAGAGTATCGGTCGA”, for which the binding signal came out at 6.62 log2 normalized intensity.

As to “GGATCCTTGGAGGACCTTGGGTTCATTTTAGCCTAGGGAGATTAGAGTATCGGTCGA”, the binding signal is 2.86 log2 normalized intensity.

As to “CTGTGGTCATTAATTAACTTGTGTTCAGAGGCCTAGGGAGATTAGAGTATCGGTCGA”, the binding signal came out at 1.07 log2 normalized intensity.

Turning to “CTCTTTGGTGCAAAGGTCAGGACAAGGCTCGCCTAGGGAGATTAGAGTATCGGTCGA”, the binding signal is 4.73 log2 normalized intensity.

“CTTTTTGACCTTGCAGTGGCAAGGCAAAAGGCCTAGGGAGATTAGAGTATCGGTCGA”: the binding signal was 2.28 log2 normalized intensity.

Regarding “AGGACTTTGGACCGTCTTGTGGATCCTTGGGCCTAGGGAGATTAGAGTATCGGTCGA”, the binding signal was 5.27 log2 normalized intensity.

Turning to “ATGAACTTTGACCCACCTACATTGATATTCGCCTAGGGAGATTAGAGTATCGGTCGA”, the binding signal was 5.5 log2 normalized intensity.

As for “ATGCAAAGCCCTGGCTGACCTTTAGCCTGGGCCTAGGGAGATTAGAGTATCGGTCGA”, the binding signal came out at 7.69 log2 normalized intensity.

Turning to “CACCACTAGGAAACTGACCTTTGCTCATGAGCCTAGGGAGATTAGAGTATCGGTCGA”, the binding signal worked out at 7.58 log2 normalized intensity.

For “TTCTTCCTGTTTGACCTTCGAACCCTTGCCGCCTAGGGAGATTAGAGTATCGGTCGA”, the binding signal amounted to 9.64 log2 normalized intensity.
